Measured values: ChEMBL document CHEMBL3988442, “University of Dundee, Small-Polar-MMV Screening Library” (2021)
Values joined by “and” are separate entries in the source; they are usually repeats but may differ in a detail not shown here. Equal values may be shown once. About 290 (0.85%) of roughly 34,000 compounds showed an effect of 50% or more. The sample as a whole holds a higher share of strong results than the screen did.

Test system: Plasmodium falciparum
Assay: Plasmodium falciparum sporozoite viability assay
Type: functional, organism-based
Set-up: scale not given: in the data most compounds retested in dose-response had high values

Row | SMILES | Percent Effect [%] | Percent Effect (10 mM as filed; unlikely as a test dose)
1 | CCCN(C(=O)c1cnccn1)c1nc2c(s1)CCc1c-2cnn1C | 1.308 | 
2 | CCn1ncc2c1CCCC2NCc1csc(COC)n1 (configuration not stated) |  | -19.65% and -19.45%
3 | O=C(Nc1cc(-c2ccccc2)on1)N1CC[C@H](O)C1 |  | -24.83% and -17.1%
4 | COc1cccc(CN2CCCCCC2c2sccc2C)c1O (configuration not stated) |  | 49.38% and 41.71%
5 | COc1cccc(Nc2nc(N3CCCC3)nc3c2CNCC3)c1.Cl | 4.348 | 
6 | COc1cc(CNCc2ccnc(N3CCCCC3)c2)cc(OC)c1 | 3.028 | 
7 | COC(=O)CSCc1nc(-c2ccc(Cl)cc2)no1 |  | -107.5% and -111.6%
8 | COCCN(Cc1cccc(C#N)c1)Cc1nc(C)no1 |  | 48.82% and 52.01%
9 | c1ccc(OCCN2CCC(c3nnc(-c4cccnc4)o3)CC2)cc1 | -3.337 | 
10 | Cc1nc2ccccc2nc1CN1CCc2c(nc(C3CC3)n2C)C1 |  | -9.933% and -2.839%
11 | Cc1ccc(-n2nnc(C(=O)NCC(F)(F)F)c2C2CC2)cc1 | -7.493 | 
12 | Cn1c(C2CC2)nc2c1CCN(Cc1nc3ccccc3s1)C2 |  | 48.9% and 53.74%
13 | CC(C)(C)c1ncc(C(=O)NCCSc2ccccn2)c(O)n1 |  | 98% and 98.19%
14 | Cc1ccc(OCc2occc2C(=O)N2CCOC(C(=O)O)C2)cc1 (configuration not stated) | 16.87 | 
15 | CC(=O)N1CCCC1C(=O)NCCOc1cccc(F)c1 (configuration not stated) | -6.239 | 
16 | c1ccc2oc(CN3CCCC3Cn3cncn3)nc2c1 (configuration not stated) | 3.888 | 
17 | CO[C@H]1C[C@@H](O)C12CCN(C(=O)NCc1ccco1)CC2 | 8.391 | 
18 | O=C(NCC1CC1)[C@H]1C[C@H]2OCC[C@H]2N(Cc2ccoc2)C1 | -11.2 | 
19 | Cc1cnn(CCNCc2c(C(C)C)nn(C)c2Cl)c1 | -5.882 | 
20 | CN(C)C(=O)c1cccnc1SCc1ccccc1Cl | -19.98 | 
21 | CN(C)C(=O)CN1CCC2(CC1)CC(=O)c1ccc3ccccc3c1O2 |  | 28.41% and 58.1% and 56.14%
22 | Cc1cccc(CN2CCn3c(COc4ncccn4)nnc3C2)n1 | -3.893 | 
23 | Cc1nc(C2CN(C)CCO2)cc(N2CCSCC2)n1 (configuration not stated) | -0.8223 | 

Row | SMILES | Percent Effect [%] | Percent Effect (10 mM as filed; unlikely as a test dose)
24 | CCn1ncc2c1CCCC2NCc1ccc(OC)c(C)c1 (configuration not stated) | 1.069 | 
25 | CS(=O)(=O)CCCNC(=O)Nc1sc2ccccc2c1Cl |  | -22.09% and -10.77% and -17.84%
26 | Cc1ccc(NC(=O)Cn2cc(I)cn2)cc1 |  | -17.48% and -21.7% and -14.78%
27 | CC(C)c1noc(C(C)Nc2nccc(CCC(F)(F)F)n2)n1 (configuration not stated) |  | 1.671% and -0.3266%
28 | Cc1ccc(CC(=O)N2CCN(c3nccs3)CC2)s1 | 2.447 | 
29 | COc1ccc(CN(Cc2ccccn2)Cc2cncn2C)cc1.O=C(O)CC(O)(CC(=O)O)C(=O)O | 3.185 | 
30 | OCC1CCCCN1c1ccc(-c2nc(-c3ccccc3F)no2)cn1 (configuration not stated) |  | 104% and 108.6% and 106.3%
31 | CC(C)c1nccn1-c1cncc(C2CCCN(C3CCCC3)C2)n1 (configuration not stated) | -6.527 | 
32 | CCCn1cc(C(=O)N2CCOC(c3nc(-c4cccs4)no3)C2)cn1 (configuration not stated) |  | 42.39% and 34.52% and 29.79%
33 | Cc1nc(NCc2cccc(F)c2)cc(C2CCNCC2)n1.Cl | 0.8951 | 
34 | O=C(Nc1ccccc1F)c1nn(C2CCS(=O)(=O)C2)c2c1CCCC2 (configuration not stated) |  | 38.15% and 35.56%
35 | c1csc(-c2noc(CN3CCc4cncnc4C3)n2)c1 |  | 24.87% and 17.34% and 36.23%
36 | COc1c(C2CCCN2CC(=O)Nc2nc(C)cs2)c(C)nn1C (configuration not stated) | -5.597 | 
37 | O=c1cc(N2CCCC2)cnn1CCc1cccc(F)c1 |  | 40.92% and 61.99%
38 | COCC1CC2(CCN(c3cccc(C)n3)CC2)CN1c1ncccn1.O=C(O)C(F)(F)F (configuration not stated) | -2.7 | 
39 | CNc1cc(C)nc(N2C[C@H](C3CC3)[C@@H](N)C2)n1 |  | 11.54% and 8.166% and -2.157%
40 | CC(C(=O)N1CCOCC1)n1nc(-c2cccs2)cc(N)c1=O (configuration not stated) | -6.596 | 
41 | CS(=O)(=O)CCSc1nnc(Cc2ccccc2F)o1 | -5.789 | 
42 | Cc1cnn(CC2CN(CC(=O)Nc3ccnn3C(C)C)CCO2)c1 (configuration not stated) | 2.692 | 
43 | O=C(c1cc(=O)c(OCc2ccccc2)co1)N1CCSCC1 | -8.629 | 
44 | Cc1cnn(CC2CCCN2Cc2nc(N)c3ccccc3n2)c1 (configuration not stated) |  | 22.63% and 18.94% and 34.15%
45 | Cc1occc1C(=O)N1CCCN(Cc2nccn2C(C)C)CC1 | 16.64 | 
46 | Oc1nnc(-c2ccccc2)c2sc(N3CCCCC3)nc12 |  | 60.86% and 56.27%

Row | SMILES | Percent Effect [%] | Percent Effect (10 mM as filed; unlikely as a test dose)
47 | CSc1cc2c(cc1NC(=O)NCCn1ccnc1)OCCO2 |  | 101.5% and 100.4% and 104.7%
48 | O=C(c1[nH]nc(C2CC2)c1Cl)N1CCCC1 |  | -32.9% and -32.97%
49 | Cc1ccc(NC(=O)CSCc2cccnc2)nc1 |  | -29.55% and -38.68%
50 | Cc1nn(C)cc1-c1cc(C(=O)NCC(C)(C)c2cccc(F)c2)n[nH]1 | -0.9712 | 
51 | CCN(CC)Cc1ccc(C(=O)N2CCCC2Cn2cccn2)o1 (configuration not stated) | -5.987 | 
52 | CC(CCc1ccccc1)N1CCC(C(=O)Nc2cnccn2)CC1 (configuration not stated) | -2.997 | 
53 | Cc1ccc2c(c1)CN(C(=O)c1cnc(C)cn1)C(CN(C)C)CO2.Cl (configuration not stated) | -2.552 | 
54 | CC(C)(C)n1ncc2c1CCCC2NCc1ccc2c(c1)CCO2 (configuration not stated) |  | 65.53% and 54.34%
55 | Cc1cn2c(n1)CCC(NC(=O)c1[nH]ncc1Br)C2 (configuration not stated) | -6.244 | 
56 | Cc1nc(Nc2nccs2)cc(C2CCCN2)n1.Cl (configuration not stated) | -7.871 | 
57 | Cc1nccc(C(=O)N2CCCC(c3cc(C(F)(F)F)[nH]n3)C2)n1 (configuration not stated) | 8.419 | 
58 | O=C(O)[C@@H]1CN(C(=O)CC2CCCC2)C[C@H]1c1ccc(F)cc1 | 4.737 | 
59 | O=c1cc(N2CCNCC2)cnn1CCc1ccc(F)cc1 |  | -29.24% and -24.74%
60 | Cc1nc2cc(O)nn2c(C)c1CCC(=O)NCc1cc(Br)cs1 | 3.643 | 
61 | CC(C)N(C)[C@@H]1CCN(S(C)(=O)=O)[C@H]1Cc1ccccc1 | 3.466 | 
62 | O=C(Nc1ccccc1OCCc1ccccn1)N1CCOCC(O)C1 (configuration not stated) | 6.804 | 
63 | FC1(F)CCN(Cc2ccncc2)CC12CCN(c1cnccn1)C2.O=C(O)C(F)(F)F.O=C(O)C(F)(F)F.O=C(O)C(F)(F)F (configuration not stated) | 22.83 | 
64 | NC(=O)C1CN(C(=O)Nc2ccc(SC(F)(F)F)cc2)CCO1 (configuration not stated) | 26.37 | 
65 | CCOc1ccc(N2CCCN=C2NC(=O)c2cccc(Cl)c2)cc1 | -13.96 | 
66 | CC(C)(CO)Nc1cc(-c2ccncc2)ncn1 | -5.504 | 
67 | CCOc1ccnc(N2CCN(C(=O)c3c(CC)noc3C)CC2)n1 | -6.802 | 
68 | OCC1CCCN1c1cc(NCCc2nccs2)ncn1 (configuration not stated) |  | 21.04% and 15.76%
69 | O=C(C1CCOC1)N1C[C@H]2CN(Cc3cccc(F)c3)C(=O)[C@H]2C1 (some centres not stated) | 12.32 | 

Row | SMILES | Percent Effect [%] | Percent Effect (10 mM as filed; unlikely as a test dose)
70 | COc1ccnc(N2CCN(CC(=O)N3CCOC(C)C3)CC2)n1 (configuration not stated) | -0.9874 | 
71 | COc1ccc(C(C(=O)O)N2CCC(Cn3cccn3)CC2)cc1F (configuration not stated) |  | -7.781% and -11.29%
72 | O=C(C1CCOCC1)N1CC[C@@H](O)[C@@H]1Cc1ccccc1 | -0.722 | 
73 | CC(C)NC(=O)C1CN(C(=O)Nc2ccc(F)cc2)CC12CCOCC2 (configuration not stated) | -6.778 | 
74 | CCCc1ncc(CNC2(c3ccc(Cl)cc3)CCC2)cn1 | 9.707 | 
75 | Cc1cc(C)n(CC2CCCCN2CCc2ccncc2)n1 (configuration not stated) | 5.224 | 
76 | O=C(c1cn(-c2cccc(Cl)c2F)nn1)N1CCCSCC1 |  | -42.82% and -45.17%
77 | CC/N=c1\nc(NCC)nc2n1C(O)(Nc1cc(C)ccc1C)CS2 (configuration not stated) |  | -7.651% and -13.62%
78 | Cn1cncc1CN1CCC(O)(Cn2nc(-c3cccs3)oc2=O)CC1.O=C(O)CC(O)(CC(=O)O)C(=O)O | -17.63 | 
79 | Cn1cnnc1C1CCN(C(=O)CCCOc2ccccc2F)CC1 |  | 83.01% and 69.05% and 60.83%
80 | Cc1nc(-c2ccncc2)ncc1C(C)NC(=O)CN1CCCC1=O (configuration not stated) | -5.692 | 
81 | C=Cn1ncc(CN2C[C@@H]3CCCN3C[C@H]2Cc2ccccc2)c1C | -1.399 | 
82 | CNC(=O)c1ccc(C2CN(C(=O)COC)CCO2)nc1 (configuration not stated) | -16.96 | 
83 | O=C1CCCN1CCCC(=O)N1CCCC(c2ccn[nH]2)C1 (configuration not stated) | 5.64 | 
84 | Cc1cccc(-c2noc([C@@H]3Cc4nc[nH]c4CN3)n2)c1 |  | 77.23% and 75.76%
85 | Nc1nc2c(c3c1C(=O)NC3=O)CCC2 |  | 75.96% and 84.59%
86 | Cc1nc(COc2ccc(OC3CCCCNC3=O)cc2)oc1C (configuration not stated) |  | 96.35% and 88.4%
87 | COc1ccc(C2CNCCN2C(=O)c2cccc3ncccc23)cc1 (configuration not stated) | 4.068 | 
88 | COc1cccc(Nc2nc(C3CCNCC3)c3sc(C)c(C)n23)c1.Cl |  | 77.36% and 36.71% and 52.33%
89 | CCNc1cc2c(nn1)CCN(C(=O)c1ccc3c(c1)OCO3)C2 | 6.984 | 
90 | CC(O)CNCc1ccc(OCc2ccc3c(c2)OCCO3)cc1.Cl (configuration not stated) |  | 88.95% and 91.02% and 83.06%
91 | Cc1nc(C)n(CC2CCCN2Cc2nc(-c3ccco3)no2)n1 (configuration not stated) |  | -0.3641% and 0.04429% and -1.23%
92 | O=C(Cn1cccc2cc(-c3ccc(F)cc3)nc1-2)N1CCC(O)CC1 | -1.811 | 
